# Experimental data from ChEMBL document CHEMBL1961873, “Compounds: GSK PKIS; Assays: Nanosyn kinase panel” (2012).
# Assays:
# [1] = test system: Epidermal growth factor receptor (Homo sapiens), P00533 [T790M]; details: at 1 µM
# [2] = test system: Epidermal growth factor receptor (Homo sapiens), P00533 [L858R,T790M]; details: at 0.1 µM
# [3] = test system: Epidermal growth factor receptor (Homo sapiens), P00533 [L858R,T790M]; details: at 1 µM
# [4] = biological target: Ephrin type-A receptor 2 (Homo sapiens) (UniProt P29317); details: at 0.1 µM
# [5] = biological target: Ephrin type-A receptor 2 (Homo sapiens) (UniProt P29317); details: at 1 µM
# [6] = biological target: T1, Ephrin type-A receptor 3 (Homo sapiens) (UniProt P29320); details: at 0.1 µM
# T1 sequence (whole entry): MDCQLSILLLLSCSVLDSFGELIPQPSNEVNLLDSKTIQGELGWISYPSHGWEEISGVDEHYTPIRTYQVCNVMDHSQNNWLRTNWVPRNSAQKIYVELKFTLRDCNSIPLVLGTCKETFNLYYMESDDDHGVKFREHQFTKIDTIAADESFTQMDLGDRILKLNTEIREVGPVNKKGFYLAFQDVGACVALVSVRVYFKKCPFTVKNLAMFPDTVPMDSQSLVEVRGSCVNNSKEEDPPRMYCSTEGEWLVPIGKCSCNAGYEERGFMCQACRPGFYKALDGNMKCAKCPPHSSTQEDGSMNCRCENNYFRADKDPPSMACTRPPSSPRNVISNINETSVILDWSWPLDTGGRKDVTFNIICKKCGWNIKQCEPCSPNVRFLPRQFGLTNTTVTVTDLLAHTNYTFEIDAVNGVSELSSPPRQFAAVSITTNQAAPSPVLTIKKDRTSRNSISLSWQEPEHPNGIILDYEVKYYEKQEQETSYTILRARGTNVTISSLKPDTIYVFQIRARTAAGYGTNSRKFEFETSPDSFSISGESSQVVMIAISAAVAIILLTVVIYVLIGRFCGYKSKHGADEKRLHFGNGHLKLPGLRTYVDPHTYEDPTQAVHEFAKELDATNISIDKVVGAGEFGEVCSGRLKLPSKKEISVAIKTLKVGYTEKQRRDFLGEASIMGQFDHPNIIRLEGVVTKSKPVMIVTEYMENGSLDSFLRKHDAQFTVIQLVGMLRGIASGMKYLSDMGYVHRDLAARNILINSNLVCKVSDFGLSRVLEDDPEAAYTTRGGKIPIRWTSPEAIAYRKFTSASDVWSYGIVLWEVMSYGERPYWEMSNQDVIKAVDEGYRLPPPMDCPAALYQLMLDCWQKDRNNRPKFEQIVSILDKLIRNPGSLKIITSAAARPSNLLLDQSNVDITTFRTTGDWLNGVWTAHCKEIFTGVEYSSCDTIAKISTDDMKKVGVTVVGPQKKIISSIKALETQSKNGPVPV
# [7] = biological target: T1, Ephrin type-A receptor 3 (Homo sapiens); details: at 1 µM
# [8] = biological target: Ephrin type-A receptor 4 (Homo sapiens) (UniProt P54764); details: at 0.1 µM
# Chain of Ephrin type-A receptor 4 (Homo sapiens) (P54764 whole entry): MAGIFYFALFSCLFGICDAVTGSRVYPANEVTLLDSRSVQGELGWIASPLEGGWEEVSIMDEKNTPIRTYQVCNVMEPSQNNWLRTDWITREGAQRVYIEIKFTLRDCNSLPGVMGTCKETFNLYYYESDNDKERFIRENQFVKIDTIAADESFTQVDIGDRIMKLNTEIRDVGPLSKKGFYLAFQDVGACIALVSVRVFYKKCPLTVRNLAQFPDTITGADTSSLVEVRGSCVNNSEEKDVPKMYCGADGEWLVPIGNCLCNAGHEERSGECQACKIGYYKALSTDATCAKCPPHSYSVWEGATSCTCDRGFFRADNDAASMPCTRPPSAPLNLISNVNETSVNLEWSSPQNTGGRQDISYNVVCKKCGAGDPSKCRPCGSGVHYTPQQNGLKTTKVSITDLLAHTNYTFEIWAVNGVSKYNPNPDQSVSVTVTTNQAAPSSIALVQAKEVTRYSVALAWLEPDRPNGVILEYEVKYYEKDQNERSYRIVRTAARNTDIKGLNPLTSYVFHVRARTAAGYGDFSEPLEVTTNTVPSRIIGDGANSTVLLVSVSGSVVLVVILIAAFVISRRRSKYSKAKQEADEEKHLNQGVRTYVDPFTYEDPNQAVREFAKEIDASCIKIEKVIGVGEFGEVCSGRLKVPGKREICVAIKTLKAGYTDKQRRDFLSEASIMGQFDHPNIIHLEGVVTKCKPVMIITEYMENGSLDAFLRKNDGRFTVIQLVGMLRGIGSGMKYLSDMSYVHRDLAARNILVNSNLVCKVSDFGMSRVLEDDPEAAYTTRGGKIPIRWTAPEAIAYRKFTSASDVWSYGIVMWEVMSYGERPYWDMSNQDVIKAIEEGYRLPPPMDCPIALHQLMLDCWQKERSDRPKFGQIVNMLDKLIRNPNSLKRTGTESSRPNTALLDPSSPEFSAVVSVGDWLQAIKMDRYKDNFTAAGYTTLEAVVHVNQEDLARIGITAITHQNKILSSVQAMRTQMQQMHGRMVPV
# [9] = biological target: Ephrin type-A receptor 4 (Homo sapiens) (UniProt P54764); details: at 1 µM
# [10] = biological target: T2, Ephrin type-B receptor 2 (Homo sapiens) (UniProt P29323); details: at 0.1 µM
# T2 sequence (whole entry): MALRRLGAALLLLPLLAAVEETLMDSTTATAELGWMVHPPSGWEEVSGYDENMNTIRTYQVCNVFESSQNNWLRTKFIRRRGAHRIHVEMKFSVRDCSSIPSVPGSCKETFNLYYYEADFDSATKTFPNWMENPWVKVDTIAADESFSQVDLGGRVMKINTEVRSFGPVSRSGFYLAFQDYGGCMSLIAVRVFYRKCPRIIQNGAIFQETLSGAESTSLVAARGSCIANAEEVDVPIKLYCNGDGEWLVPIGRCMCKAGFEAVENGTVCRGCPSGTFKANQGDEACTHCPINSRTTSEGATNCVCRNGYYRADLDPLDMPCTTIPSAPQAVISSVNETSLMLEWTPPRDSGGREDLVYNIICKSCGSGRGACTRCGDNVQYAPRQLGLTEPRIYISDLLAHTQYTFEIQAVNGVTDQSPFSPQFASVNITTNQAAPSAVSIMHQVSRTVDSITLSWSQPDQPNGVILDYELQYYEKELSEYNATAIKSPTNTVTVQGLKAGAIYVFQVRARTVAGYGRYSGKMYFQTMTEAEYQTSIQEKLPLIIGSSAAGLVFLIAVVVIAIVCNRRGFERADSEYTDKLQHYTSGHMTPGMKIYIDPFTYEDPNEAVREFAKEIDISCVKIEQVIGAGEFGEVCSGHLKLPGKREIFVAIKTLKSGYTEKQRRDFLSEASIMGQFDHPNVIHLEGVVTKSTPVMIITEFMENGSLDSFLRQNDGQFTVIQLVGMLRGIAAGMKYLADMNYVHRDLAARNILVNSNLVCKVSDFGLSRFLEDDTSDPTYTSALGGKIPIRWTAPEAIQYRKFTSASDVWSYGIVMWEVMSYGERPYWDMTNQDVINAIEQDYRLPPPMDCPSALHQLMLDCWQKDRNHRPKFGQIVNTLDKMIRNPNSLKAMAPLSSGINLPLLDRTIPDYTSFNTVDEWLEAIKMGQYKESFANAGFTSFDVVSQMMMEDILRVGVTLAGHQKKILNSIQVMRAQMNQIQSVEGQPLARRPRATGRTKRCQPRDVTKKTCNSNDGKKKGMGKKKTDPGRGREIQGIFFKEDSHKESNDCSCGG
# [11] = biological target: T2, Ephrin type-B receptor 2 (Homo sapiens); details: at 1 µM
# [12] = biological target: T3, Ephrin type-B receptor 3 (Homo sapiens) (UniProt P54753); details: at 0.1 µM
# T3 sequence (whole entry): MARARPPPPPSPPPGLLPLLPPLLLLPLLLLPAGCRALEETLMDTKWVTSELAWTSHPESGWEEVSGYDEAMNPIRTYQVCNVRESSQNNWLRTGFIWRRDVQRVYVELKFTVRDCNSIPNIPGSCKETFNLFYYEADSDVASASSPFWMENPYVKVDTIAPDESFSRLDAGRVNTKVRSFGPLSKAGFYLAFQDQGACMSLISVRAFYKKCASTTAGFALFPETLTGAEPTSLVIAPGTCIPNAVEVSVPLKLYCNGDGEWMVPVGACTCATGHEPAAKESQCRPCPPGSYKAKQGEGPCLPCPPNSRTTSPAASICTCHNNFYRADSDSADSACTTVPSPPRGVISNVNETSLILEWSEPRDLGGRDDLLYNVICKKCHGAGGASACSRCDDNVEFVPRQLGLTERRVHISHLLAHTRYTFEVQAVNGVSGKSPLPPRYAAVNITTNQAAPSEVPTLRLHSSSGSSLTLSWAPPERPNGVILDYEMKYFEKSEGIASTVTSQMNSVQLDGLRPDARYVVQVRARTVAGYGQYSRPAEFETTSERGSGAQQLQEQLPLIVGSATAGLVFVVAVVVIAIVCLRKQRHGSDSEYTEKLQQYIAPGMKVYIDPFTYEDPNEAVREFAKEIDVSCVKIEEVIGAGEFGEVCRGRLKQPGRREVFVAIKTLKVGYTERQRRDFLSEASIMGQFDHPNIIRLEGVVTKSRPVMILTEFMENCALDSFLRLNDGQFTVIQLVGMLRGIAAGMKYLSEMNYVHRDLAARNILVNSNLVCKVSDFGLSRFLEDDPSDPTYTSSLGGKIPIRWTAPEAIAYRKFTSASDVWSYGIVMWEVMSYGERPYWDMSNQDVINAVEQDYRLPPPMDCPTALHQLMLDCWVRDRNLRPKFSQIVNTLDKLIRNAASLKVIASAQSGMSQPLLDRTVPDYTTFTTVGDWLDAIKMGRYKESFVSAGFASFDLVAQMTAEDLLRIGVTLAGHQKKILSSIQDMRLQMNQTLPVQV
# [13] = biological target: T3, Ephrin type-B receptor 3 (Homo sapiens); details: at 1 µM
# [14] = biological target: T4, Ephrin type-B receptor 4 (Homo sapiens) (UniProt P54760); details: at 0.1 µM
# T4 sequence (whole entry): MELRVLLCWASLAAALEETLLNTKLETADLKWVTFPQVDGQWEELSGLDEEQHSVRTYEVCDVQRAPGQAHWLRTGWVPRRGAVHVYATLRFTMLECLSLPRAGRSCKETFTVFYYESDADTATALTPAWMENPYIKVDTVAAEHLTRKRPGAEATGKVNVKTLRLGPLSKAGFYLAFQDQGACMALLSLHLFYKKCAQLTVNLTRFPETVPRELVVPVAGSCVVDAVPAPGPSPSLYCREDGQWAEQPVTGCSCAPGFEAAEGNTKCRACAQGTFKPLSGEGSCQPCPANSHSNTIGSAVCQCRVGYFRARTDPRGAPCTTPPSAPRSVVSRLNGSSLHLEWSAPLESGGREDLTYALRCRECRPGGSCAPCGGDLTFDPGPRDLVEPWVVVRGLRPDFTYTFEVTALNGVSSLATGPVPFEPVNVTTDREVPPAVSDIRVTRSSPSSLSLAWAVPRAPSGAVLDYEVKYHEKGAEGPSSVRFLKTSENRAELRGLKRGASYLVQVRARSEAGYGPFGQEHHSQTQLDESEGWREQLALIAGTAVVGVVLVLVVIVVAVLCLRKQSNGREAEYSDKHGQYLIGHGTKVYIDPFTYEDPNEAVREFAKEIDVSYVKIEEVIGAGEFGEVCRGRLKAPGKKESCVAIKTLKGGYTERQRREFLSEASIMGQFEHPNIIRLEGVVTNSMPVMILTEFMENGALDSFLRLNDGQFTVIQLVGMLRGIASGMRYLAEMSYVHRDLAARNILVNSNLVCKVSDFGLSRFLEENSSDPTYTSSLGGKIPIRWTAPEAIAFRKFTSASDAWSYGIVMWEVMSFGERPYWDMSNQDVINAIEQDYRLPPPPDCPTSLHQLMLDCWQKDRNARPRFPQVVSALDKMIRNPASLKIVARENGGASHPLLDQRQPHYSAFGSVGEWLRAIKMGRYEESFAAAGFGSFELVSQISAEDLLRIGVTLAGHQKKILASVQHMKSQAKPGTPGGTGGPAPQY
# [15] = biological target: T4, Ephrin type-B receptor 4 (Homo sapiens); details: at 1 µM
# [16] = biological target: Receptor tyrosine-protein kinase erbB-2 (Homo sapiens) (UniProt P04626); details: at 0.1 µM
# [17] = biological target: Receptor tyrosine-protein kinase erbB-2 (Homo sapiens) (UniProt P04626); details: at 1 µM
# [18] = biological target: Receptor tyrosine-protein kinase erbB-4 (Homo sapiens) (UniProt Q15303); details: at 0.1 µM
# [19] = biological target: Receptor tyrosine-protein kinase erbB-4 (Homo sapiens) (UniProt Q15303); details: at 1 µM
# [20] = biological target: Tyrosine-protein kinase Fer (Homo sapiens) (UniProt P16591); details: at 0.1 µM;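 note: reported figures are averaged percent inhibition of FER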
# Chain of Tyrosine-protein kinase Fer (Homo sapiens) (P16591 whole entry, looked up): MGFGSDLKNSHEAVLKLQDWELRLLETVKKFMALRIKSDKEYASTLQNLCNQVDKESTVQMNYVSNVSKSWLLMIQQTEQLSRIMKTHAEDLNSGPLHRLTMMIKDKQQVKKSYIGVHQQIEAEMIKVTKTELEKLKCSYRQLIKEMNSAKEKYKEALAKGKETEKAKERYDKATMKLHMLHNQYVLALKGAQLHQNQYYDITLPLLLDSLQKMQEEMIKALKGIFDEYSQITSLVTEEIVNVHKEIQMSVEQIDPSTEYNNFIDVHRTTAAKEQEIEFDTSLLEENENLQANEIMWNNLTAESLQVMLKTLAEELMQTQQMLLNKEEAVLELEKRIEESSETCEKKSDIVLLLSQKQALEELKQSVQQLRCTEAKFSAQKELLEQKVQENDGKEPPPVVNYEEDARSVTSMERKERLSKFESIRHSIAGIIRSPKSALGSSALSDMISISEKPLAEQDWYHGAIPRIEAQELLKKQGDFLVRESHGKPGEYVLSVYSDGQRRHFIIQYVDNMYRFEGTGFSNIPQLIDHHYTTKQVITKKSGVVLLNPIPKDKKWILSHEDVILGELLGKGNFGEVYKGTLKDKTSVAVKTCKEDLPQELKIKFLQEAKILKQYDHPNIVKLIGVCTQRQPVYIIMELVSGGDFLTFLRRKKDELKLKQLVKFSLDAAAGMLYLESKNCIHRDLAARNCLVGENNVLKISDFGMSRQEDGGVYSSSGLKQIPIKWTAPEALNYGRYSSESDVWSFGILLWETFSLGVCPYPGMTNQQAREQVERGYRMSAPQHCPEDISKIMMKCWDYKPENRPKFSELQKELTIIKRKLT
# Chain of Epidermal growth factor receptor (Homo sapiens), P00533 [T790M] (P00533 whole entry T790M): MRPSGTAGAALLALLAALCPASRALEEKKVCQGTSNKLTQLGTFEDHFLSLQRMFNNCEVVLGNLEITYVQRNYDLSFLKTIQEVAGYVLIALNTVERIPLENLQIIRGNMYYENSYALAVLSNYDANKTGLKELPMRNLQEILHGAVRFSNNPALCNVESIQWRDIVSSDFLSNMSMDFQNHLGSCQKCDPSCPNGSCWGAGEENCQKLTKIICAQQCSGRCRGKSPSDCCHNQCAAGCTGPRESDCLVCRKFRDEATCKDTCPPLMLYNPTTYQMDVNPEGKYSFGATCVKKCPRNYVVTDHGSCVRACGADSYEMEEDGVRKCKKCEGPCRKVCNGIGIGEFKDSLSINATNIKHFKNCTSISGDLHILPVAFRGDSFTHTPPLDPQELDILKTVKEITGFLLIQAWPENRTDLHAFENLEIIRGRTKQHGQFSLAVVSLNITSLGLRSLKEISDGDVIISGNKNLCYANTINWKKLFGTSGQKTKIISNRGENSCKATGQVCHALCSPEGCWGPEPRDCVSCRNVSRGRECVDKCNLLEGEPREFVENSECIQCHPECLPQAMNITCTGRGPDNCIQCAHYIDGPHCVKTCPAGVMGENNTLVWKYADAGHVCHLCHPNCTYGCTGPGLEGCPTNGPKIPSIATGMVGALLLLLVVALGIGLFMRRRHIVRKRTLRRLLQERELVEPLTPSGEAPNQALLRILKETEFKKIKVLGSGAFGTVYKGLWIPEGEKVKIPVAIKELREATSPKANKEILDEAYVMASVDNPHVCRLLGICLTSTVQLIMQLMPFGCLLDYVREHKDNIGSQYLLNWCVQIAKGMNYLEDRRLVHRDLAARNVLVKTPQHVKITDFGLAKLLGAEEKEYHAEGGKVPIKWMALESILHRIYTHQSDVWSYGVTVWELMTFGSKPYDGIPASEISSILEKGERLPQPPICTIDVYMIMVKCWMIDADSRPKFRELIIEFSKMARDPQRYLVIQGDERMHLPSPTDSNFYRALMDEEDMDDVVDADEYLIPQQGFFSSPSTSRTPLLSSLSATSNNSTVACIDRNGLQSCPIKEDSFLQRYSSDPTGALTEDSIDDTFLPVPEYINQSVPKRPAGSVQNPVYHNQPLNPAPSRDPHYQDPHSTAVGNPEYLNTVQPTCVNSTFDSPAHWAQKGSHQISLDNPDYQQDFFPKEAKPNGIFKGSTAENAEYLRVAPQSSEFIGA
# Chain of Epidermal growth factor receptor (Homo sapiens), P00533 [L858R,T790M] (P00533 whole entry T790M/L858R, looked up): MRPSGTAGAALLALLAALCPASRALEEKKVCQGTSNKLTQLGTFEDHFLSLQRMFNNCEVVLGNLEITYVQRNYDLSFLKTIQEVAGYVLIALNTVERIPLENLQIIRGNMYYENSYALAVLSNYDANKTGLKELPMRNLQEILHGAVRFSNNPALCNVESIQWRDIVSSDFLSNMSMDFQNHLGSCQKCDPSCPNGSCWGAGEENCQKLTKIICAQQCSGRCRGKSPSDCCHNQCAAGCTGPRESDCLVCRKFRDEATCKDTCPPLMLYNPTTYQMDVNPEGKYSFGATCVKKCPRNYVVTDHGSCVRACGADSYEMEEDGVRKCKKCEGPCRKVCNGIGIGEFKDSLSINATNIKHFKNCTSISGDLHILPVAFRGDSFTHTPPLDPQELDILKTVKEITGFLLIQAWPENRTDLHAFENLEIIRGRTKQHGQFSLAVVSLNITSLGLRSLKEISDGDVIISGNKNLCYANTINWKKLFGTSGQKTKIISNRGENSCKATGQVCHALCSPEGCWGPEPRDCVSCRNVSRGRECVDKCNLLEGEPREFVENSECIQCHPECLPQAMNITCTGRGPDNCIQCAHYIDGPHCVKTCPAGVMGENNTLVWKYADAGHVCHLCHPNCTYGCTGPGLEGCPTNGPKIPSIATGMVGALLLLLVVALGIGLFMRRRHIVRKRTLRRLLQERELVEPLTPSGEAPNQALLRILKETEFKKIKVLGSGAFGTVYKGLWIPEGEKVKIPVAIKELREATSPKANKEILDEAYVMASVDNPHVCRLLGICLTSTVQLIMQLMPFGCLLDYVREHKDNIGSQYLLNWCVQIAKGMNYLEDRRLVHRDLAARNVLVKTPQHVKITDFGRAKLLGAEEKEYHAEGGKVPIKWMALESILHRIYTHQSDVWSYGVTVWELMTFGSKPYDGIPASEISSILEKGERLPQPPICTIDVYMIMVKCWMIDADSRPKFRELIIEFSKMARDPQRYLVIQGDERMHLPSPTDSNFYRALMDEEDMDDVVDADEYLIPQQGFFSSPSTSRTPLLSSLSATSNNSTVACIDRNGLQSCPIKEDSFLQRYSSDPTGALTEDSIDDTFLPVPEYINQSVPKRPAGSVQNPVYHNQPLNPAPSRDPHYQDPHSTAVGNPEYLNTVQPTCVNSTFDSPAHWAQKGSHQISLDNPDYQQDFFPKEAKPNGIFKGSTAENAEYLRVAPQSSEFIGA
Compound,inhibition [1] [%],inhibition [2] [%],inhibition [3] [%],inhibition [4] [%],inhibition [5] [%],inhibition [6] [%],inhibition [7] [%],inhibition [8] [%],inhibition [9] [%],inhibition [10] [%],inhibition [11] [%],inhibition [12] [%],inhibition [13] [%],inhibition [14] [%],inhibition [15] [%],inhibition [16] [%],inhibition [17] [%],inhibition [18] [%],inhibition [19] [%],inhibition [20] [%]
NC(=O)c1cc(-c2ccc(F)cc2)cc(-c2ccncc2)c1N,3.83,0.39,-0.62,0.4,3.67,4.53,2.83,10.1,12.7,5.78,8.83,5.88,5.99,3.64,3.21,4.35,4.97,7.7,11.7,1.98
C[C@@H](Oc1cc(-n2cnc3ccc(OC4CCN(C)CC4)cc32)sc1C(N)=O)c1ccccc1Cl,1.48,1.1,6.15,-2.62,-3.66,-0.17,-0.53,7.06,9.83,7.8,7.99,-1.42,-0.38,-3.06,-1.28,2.36,2.65,1.1,6.83,3.05
COc1cccc(/C=N/Nc2ncnc3c2cnn3-c2cccc(OC)c2)c1,2.12,2.14,2.04,-1.3,-1.94,1.72,3.83,6.9,9.69,8.19,5.8,1.82,3.68,0.66,1.2,0.2,5.67,5.57,10,-0.09
COc1cc2ncn(-c3cc(OCc4cccs4)c(C(N)=O)s3)c2cc1OC,5.88,-0.25,5.43,-1.31,-1.86,-2.47,0.85,8.34,19.3,7.38,20.8,-3.17,-3.49,-2.89,-2.46,5.9,12.5,1.73,6.6,5.05
